Measurements taken from the supplement of paper PMC6555819.

Columns and labels:
Test in all cases: PBM binding z-score (relative to random genomic background probes); higher = stronger binding; sequences stand for … in GC…GCGATTGACAGCGTAGAATGAAGG
[1] = tested on: RARb homodimer (NR concentration 270 nM)
Summary of the method: (§1)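 Ligand-free nuclear receptor dimers were applied to custom Agilent 4×180K protein-binding microarrays whose double-stranded probes carried direct-repeat seeds, single-nucleotide variants, half-site ablations and random human genomic background sequences in 34-nt variable regions. Incubation lasted 1 h. Binding z-scores were computed against the random background probes from regression-normalized fluorescence.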

[2] = tested on: RARg:RXRa (NR concentration 270 nM, RXRa partner concentration 90 nM)
Summary of the method: as §1

[3] = tested on: RARg homodimer (NR concentration 270 nM)
Summary of the method: as §1

[4] = tested on: RXRa DBDmut IVT, anti-RXR (DBD mutation: RXRa K156A/R161A, NR concentration 90 nM)
Summary of the method: as §1

[5] = tested on: RXRa homodimer (NR concentration 180 nM)
Summary of the method: as §1

[6] = tested on: THRa:RXRa (NR concentration 90 nM, RXRa partner concentration 90 nM)
Summary of the method: as §1

[7] = tested on: THRa homodimer (NR concentration 90 nM)
Summary of the method: as §1

[8] = tested on: VDR homodimer (NR concentration 270 nM)
Summary of the method: as §1

Row | Sequence | PBM binding z-score [1] | PBM binding z-score [2] | PBM binding z-score [3] | PBM binding z-score [4] | PBM binding z-score [5] | PBM binding z-score [6] | PBM binding z-score [7] | PBM binding z-score [8]
1 | TCATATAGGTAGTACAGGTGAAAGTCGGCATCTA | 0.475 | 0.549 | 0.317 | 1.32 | 1.02 | 0.404 | 0.361 | 0.606
2 | CCTATTGGGCCATCAGGTCATTGATATCAACGTT | 2.49 | 2.26 | 1.88 | 0.643 | 1.39 | 3.3 | 2.98 | 1.87
3 | CGAACTAGGGCATCCAGGACAGTGAATACATTGA | 0.585 | 0.674 | 1.17 | 0.66 | 0.135 | 1.61 | 0.745 | 0.366
4 | ATCTCTAGGTAAGACTCAGTTCAGTGTAGAACGC | 0.758 | 0.266 | 0.408 | 0.967 | 0.133 | 0.88 | 0.909 | 1.39
5 | CCGACTGGGGCAGAAAGGTTACCTTACCATCCGG | 1.97 | 1.25 | 0.987 | -0.233 | 1.28 | 1.39 | 0.772 | -0.247
6 | CCTACTGGGCCGCGAAAGGTCATTGATTCAGTGA | 4.47 | 4.49 | 3.88 | 0.701 | 5.19 | 3.25 | 0.433 | 2.12
7 | CGTCCACGGTCAGAGAGGTCAGTGAATGCCGAGT | 4.32 | 3.6 | 4.74 | 0.914 | 2.75 | 2.54 | 0.458 | 2.11
8 | CCGACTGGGGCAGAAAGGTTACCATCCCATCCGG | 2.3 | 1.44 | 1.19 | -1.13 | 1.48 | 0.817 | -0.666 | -0.162
9 | CCGACTGGGGCTAAGGTTACCATACTCAGTACGA | 1.12 | 0.783 | 0.678 | 0.382 | 0.902 | 2.39 | 1.68 | 0.443
10 | GCTTACGGGTCAAAGGTAATAGCATGAATAGAAT | 2.5 | 5.3 | 4.22 | 1.97 | 6.87 | 3.07 | -0.169 | 1.06
11 | CTCGAAAGGTCGTGCTCCGGTGAGTATACCAAAC | 3.04 | 5.03 | 3.94 | 2.08 | 5.18 | 3.06 | 0.517 | 1.26
12 | ACTATTTGTTGAGACGAGGGCAACCGATAGGTTG | 1.14 | 0.614 | 0.897 | 0.884 | 0.414 | 1.21 | 0.711 | 1.3
13 | TGAATGAGGTTATATGATCAGGGAACGTTGCAAA | 0.492 | 1.64 | 0.971 | 1.26 | 2.06 | 1.98 | 0.364 | 0.855
14 | ACAGACAGGTGAGTGAAGTTAACTCAGCTGGACG | -0.414 | -0.0567 | 0.156 | -0.397 | 0.359 | -0.189 | -1.01 | -0.612
15 | TCTTGGAGATCAACAGGAGGTTAAGAAAGATCGA | 0.488 | 1.9 | 0.145 | 0.185 | 1.3 | 1.14 | -0.452 | -0.283
16 | CCGACTGGGGCATAAGGTTACCATGAGCCAGCCC | 1.89 | 1.81 | 0.826 | -0.562 | 1.32 | 2.05 | 1.17 | -0.247
17 | CCGACTGGGGCAAGGTTACCGTAACGCACAGCCA | 1.39 | 1.08 | 1.28 | -0.694 | 1.04 | 1.22 | 0.42 | -0.25
18 | CAAACTAGGTCAAAGGTCAAAGTCGAGCCAACCA | 4.96 | 8.83 | 7.42 | 2.87 | 10.2 | 4.74 | 1.83 | 3.41
19 | ATCTCTAGGTAAGACCCAGTTCAGTGAAGAACGC | 0.62 | 0.282 | 0.0331 | 0.175 | 0.283 | 0.738 | 0.878 | 1.3
20 | CGTCCAAGGTCAGAGAGGACAGTGAATGCCGAGT | 4.12 | 4.57 | 5.67 | 2.6 | 3.68 | 3.67 | 2.08 | 2.85
21 | GGAACGAGGGCAAAGTTGAAAGCATCTGTCGACG | 1.51 | 2.59 | 1.86 | 2.79 | 2.88 | 1.59 | -0.341 | 0.999
22 | CCTCGGAGGAGAACAGGAGGTCAGAGCTGCCAGA | 2.87 | 2.04 | 1.63 | -0.274 | 1.76 | 2.21 | 0.793 | 0.851
23 | AGAACGAGGGCACGCTGAGTCGATAGCAGAGTAG | 1.02 | 1.92 | 2.12 | 1.87 | 1.29 | 1.72 | -0.22 | 0.912
24 | ATATGTAGGCTATCGGGTCATTCAGTTTGCGCAT | 2.23 | 2.01 | 1.52 | 1.1 | 2.08 | 2.91 | 1.79 | 3.16
25 | TCTGCTAGGTCAACAATGGTCAGCTAATCTGCTA | 3.37 | 4.13 | 4.92 | 1.33 | 2.64 | 3.08 | 0.805 | -0.0461
26 | ATCGAAAGGTCGTGAGGGGAGTATACAGAAAGGC | 2.78 | 4.4 | 3.89 | 1.72 | 5.16 | 2.72 | 0.843 | 1.42
27 | CGTCCAAGGTCAAAGTTCAGTGAAGAGATGACGG | 4.6 | 7.44 | 7.1 | 4.25 | 8.84 | 4.31 | 1.92 | 4.39
28 | TCTTGTAGATCAAAGGTTAAGAAGGCCGAAGCCT | 1.58 | 1.95 | 0.702 | 0.627 | 3.37 | 1.51 | -0.402 | 0.0638
